Data on 17 compounds can be found in PubChem BioAssay (EPA / NIEHS).

Assay [1] in a line: CPHEA_Stoker_NIS_Cytotoxicity: Cytotoxicity Assessment for CPHEA's Radioactive Iodide Uptake (RAIU) Assay for Sodium/Iodide Symporter (NIS) Inhibition, Stoker and Laws Labs (AID 2283897).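 For AC50: active means loss of ATP signal versus DMSO meaning cytotoxicity.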 In outline: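 Viability in hNIS-HEK293T-EPA cells is scored as a drop in luciferase-detected ATP following 2-hour room-temperature exposure (0.001–100uM; triplicate wells, three cell passages), with DMSO as negative control.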

The nature of assay [2]: CEETOX_H295R_OHPREG_noMTC: CeeTox H295R High-throughput Steroidogenesis Assay for OH-Pregnenolone (OHPREG), maximum tolerated concentration (MTC) filtered results only (AID 2283912; active = hit-call score of the fitted dose curve at least 0.9, where 1 is the maximum; inactive = score below 0.9). Conditions: actives raise or lower the signal. Summed up:
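Readout is HPLC-MS/MS quantification of 17alpha-hydroxypregnenolone released by forskolin-stimulated H295R cells over 48 h of chemical exposure, DMSO as baseline.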

Assay [3] is described as follows: CEETOX_H295R_OHPROG_noMTC: CeeTox H295R High-throughput Steroidogenesis Assay for OH-Progesterone (OHPROG), maximum tolerated concentration (MTC) filtered results only (AID 2283914; active = hit-call score of the fitted dose curve at least 0.9, where 1 is the maximum; inactive = score below 0.9). To be noted: actives raise or lower the signal. Summed up: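 Analysis uses all tested concentrations, without maximum-tolerated-concentration screening by MTT. H295R cells, forskolin-primed (10 uM, 48 h), receive chemical for 48 h; hormone in medium measured by HPLC-MS/MS, with bidirectional curve fitting against DMSO.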

Assay [4] is described as follows: CEETOX_H295R_ANDR_noMTC: CeeTox H295R High-throughput Steroidogenesis Assay for Androstenedione (ANDR), maximum tolerated concentration (MTC) filtered results only (AID 2283915; active = hit-call score of the fitted dose curve at least 0.9, where 1 is the maximum; inactive = score below 0.9). To be noted: actives raise or lower the signal. In outline:
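Androstenedione secreted into medium was measured by LC-MS/MS after MTBE extraction. Human adrenal H295R cells received 10 uM forskolin for 48 h before 48 h chemical exposure (0.1% DMSO). Gain or loss fitted against DMSO, including concentrations above the MTT-derived MTC.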

Assay [5] concerns frog Estrogen Receptor (ER2), gene 100174814. Briefly: ATG_frER2_XSP2: Attagene TRANS-FACTORIAL Multi-Species (XSP2) HepG2 Assay for frog Estrogen Receptor (ER2) (AID 2283828). Summed up: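 Induction of reporter mRNA, baseline set by DMSO, is the endpoint. The panel was run in transfected HepG2 cells over 24 h, with 3 nM 6-alpha-fluorotestosterone and 1.5 nM norgestrel present to stimulate androgen receptor.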

The target of assay [6] is Peroxisome proliferator-activated receptor gamma (Homo sapiens) (UniProt P37231). The assay can be described thus: ATG_hPPARg_XSP2: Attagene TRANS-FACTORIAL Multi-Species (XSP2) HepG2 Assay for human Peroxisome Proliferator-activated Receptor gamma (PPARg) (AID 2283829).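 Note: actives raise reporter mRNA above DMSO so AC50 reflects PPARg activation.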 In outline:
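Multiplexed transactivation in transfected HepG2 liver cells. Gal4-chimeric receptor activity reported as induced reporter transcript after 24 h.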

For assay [7], the target named is mouse Peroxisome Proliferator-activated Receptor gamma (PPARg), Pparg (gene 19016) (UniProt P37238). Briefly: ATG_mPPARg_XSP2: Attagene TRANS-FACTORIAL Multi-Species (XSP2) HepG2 Assay for mouse Peroxisome Proliferator-activated Receptor gamma (PPARg) (AID 2283830).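 Note: hits are gains in reporter mRNA above DMSO so AC50 marks activation.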 In outline: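 Multiplexed TRANS reporter readout: after 24 h chemical exposure of transfected HepG2 cells (with 3 nM 6-alpha-fluorotestosterone, 1.5 nM norgestrel present), RNA reverse-transcribed, amplified, 6-FAM-labelled and resolved by capillary electrophoresis; mouse PPARg-Gal4 induction scored against DMSO.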
Sequence of mouse Peroxisome Proliferator-activated Receptor gamma (PPARg), Pparg (gene 19016) (P37238 whole entry, looked up, the tested form may be a part): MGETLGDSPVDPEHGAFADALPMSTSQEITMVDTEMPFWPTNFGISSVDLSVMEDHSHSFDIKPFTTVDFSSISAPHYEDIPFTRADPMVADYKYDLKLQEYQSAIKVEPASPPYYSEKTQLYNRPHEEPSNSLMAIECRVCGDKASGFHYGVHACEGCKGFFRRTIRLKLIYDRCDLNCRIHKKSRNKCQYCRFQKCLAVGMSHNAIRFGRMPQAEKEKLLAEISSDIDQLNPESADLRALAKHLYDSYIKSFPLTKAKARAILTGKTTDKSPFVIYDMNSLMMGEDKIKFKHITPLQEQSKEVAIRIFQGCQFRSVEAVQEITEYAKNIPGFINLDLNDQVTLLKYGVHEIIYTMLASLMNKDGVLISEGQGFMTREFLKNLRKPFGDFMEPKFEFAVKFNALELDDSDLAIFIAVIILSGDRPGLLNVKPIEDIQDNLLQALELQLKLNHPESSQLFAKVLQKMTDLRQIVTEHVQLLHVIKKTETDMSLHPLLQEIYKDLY

The target of assay [8] is Nuclear receptor subfamily 1 group I member 2 (Mus musculus) (UniProt O54915). The assay can be described thus: ATG_mPXR_XSP2: Attagene TRANS-FACTORIAL Multi-Species (XSP1) HepG2 Assay for mouse Pregnane X Receptor (PXR) (AID 2283831). In outline: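 Human liver HepG2 cells expressing exogenous receptor-GAL4 chimeras were exposed to test chemicals for 24 h. Induction of reporter mRNA was scored as gain of fluorescence signal over DMSO controls.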
Sequence of Nuclear receptor subfamily 1 group I member 2 (Mus musculus) (O54915 whole entry, looked up, the tested form may be a part): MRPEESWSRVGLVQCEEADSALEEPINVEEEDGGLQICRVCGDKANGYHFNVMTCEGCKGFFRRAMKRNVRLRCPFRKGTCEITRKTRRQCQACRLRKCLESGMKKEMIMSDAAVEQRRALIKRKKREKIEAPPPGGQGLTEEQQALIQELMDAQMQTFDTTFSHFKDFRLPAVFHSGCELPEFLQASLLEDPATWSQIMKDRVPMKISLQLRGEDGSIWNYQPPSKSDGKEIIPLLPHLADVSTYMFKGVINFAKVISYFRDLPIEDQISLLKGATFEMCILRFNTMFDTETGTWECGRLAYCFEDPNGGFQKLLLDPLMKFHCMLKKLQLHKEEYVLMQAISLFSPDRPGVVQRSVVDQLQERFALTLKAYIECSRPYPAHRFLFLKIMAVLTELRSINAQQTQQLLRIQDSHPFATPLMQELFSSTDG

The target of assay [9] is zebrafish Thyroid Hormone Receptor alpha (TRa), thraa (gene 30670) (UniProt Q98867). Briefly: ATG_zfTRa_XSP2: Attagene TRANS-FACTORIAL Multi-Species (XSP1) HepG2 Assay for zebrafish Thyroid Hormone Receptor alpha (TRa) (AID 2283832).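 Note: actives raise zebrafish TRa-Gal4 reporter transcript above DMSO baseline.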 Summed up: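 Multiplexed TRANS reporter format in HepG2; the medium also contained 3 nM 6-alpha-fluorotestosterone and 1.5 nM norgestrel. Reporter mRNA after 24 h read by RT-PCR and capillary electrophoresis, scored as induction over DMSO.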
Sequence of zebrafish Thyroid Hormone Receptor alpha (TRa), thraa (gene 30670) (Q98867 whole entry, looked up, the tested form may be a part): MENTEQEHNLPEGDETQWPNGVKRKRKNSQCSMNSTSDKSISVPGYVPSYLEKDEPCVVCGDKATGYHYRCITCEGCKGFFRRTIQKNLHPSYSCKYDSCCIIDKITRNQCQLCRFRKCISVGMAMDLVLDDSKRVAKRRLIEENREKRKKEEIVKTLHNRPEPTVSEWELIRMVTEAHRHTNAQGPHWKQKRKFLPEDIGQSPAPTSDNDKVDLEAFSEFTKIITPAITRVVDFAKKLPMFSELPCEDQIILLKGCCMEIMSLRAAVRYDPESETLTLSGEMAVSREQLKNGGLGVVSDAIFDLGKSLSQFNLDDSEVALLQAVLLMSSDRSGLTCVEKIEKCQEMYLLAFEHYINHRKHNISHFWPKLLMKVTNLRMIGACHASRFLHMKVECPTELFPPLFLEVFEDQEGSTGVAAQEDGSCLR

Assay [10] deals with zebrafish Peroxisome Proliferator-activated Receptor gamma (PPARg), gene 557037. Briefly: ATG_zfPPARg_XSP2: Attagene TRANS-FACTORIAL Multi-Species (XSP2) HepG2 Assay for zebrafish Peroxisome Proliferator-activated Receptor gamma (PPARg) (AID 2283833).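 Note: reporter mRNA from a zebrafish PPARg GAL4 chimera measured by RT-PCR and capillary electrophoresis; actives increase reporter signal over DMSO so AC50 reflects activation.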 Summed up: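 Cell-based transactivation of a chimeric zebrafish PPARg-GAL4 receptor was assessed in transiently transfected HepG2 cells after 24 h of treatment. Reporter mRNA induction, detected fluorescently after RT-PCR, was analysed in the positive direction against DMSO.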

Assay [11] deals with turtle Thyroid Hormone Receptor, alpha (TRa), gene 101949057. The assay can be described thus: ATG_trTRa_XSP2: Attagene TRANS-FACTORIAL Multi-Species (XSP1) HepG2 Assay for turtle Thyroid Hormone Receptor, alpha (TRa) (AID 2283834).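 Note: hits raise reporter mRNA over the DMSO baseline so AC50 marks activators.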 In outline:
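Gain-of-signal reporter transcription measured in transiently transfected HepG2 at 24 h post-dose. Fluorescent RT-PCR products were resolved by capillary electrophoresis and compared with DMSO vehicle.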

Assay [12] can be described thus: ATG_M_61_XSP2: Attagene TRANS-FACTORIAL Multi-Species (XSP2) HepG2 Assay for M61 Transcription Factor (Internal Marker) (AID 2283835; active = hit-call score of the fitted dose curve at least 0.9, where 1 is the maximum; inactive = score below 0.9;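 note: reporter mRNA of an internal background marker read by RT-PCR and capillary electrophoresis; active means a rise in signal above the DMSO baseline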). In outline:
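Signal was mRNA induction detected as fluorescence after RT-PCR and capillary electrophoresis, analysed in the gain direction with DMSO as baseline. HepG2 cells transiently carrying reporter constructs received chemicals for 24 h.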

Assay [13] deals with zebrafish Thyroid Hormone Receptor beta (TRb), thrb (gene 30607) (UniProt Q9PVE4). The assay can be described thus: ATG_zfTRb_XSP2: Attagene TRANS-FACTORIAL Multi-Species (XSP1) HepG2 Assay for zebrafish Thyroid Hormone Receptor beta (TRb) (AID 2283836). Summed up:
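Multiplexed trans-activation in HepG2 cells, 24 h treatment, with reporter mRNA read by RT-PCR and capillary electrophoresis. Gain-of-signal against DMSO.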

In assay [14] the target is frog Thyroid hormone Receptor alpha (TRa), thra-a (gene 397942) (UniProt P15204). The assay can be described thus: ATG_frTRa_XSP2: Attagene TRANS-FACTORIAL Multi-Species (XSP2) HepG2 Assay for frog Thyroid hormone Receptor alpha (TRa) (AID 2283839). Summed up:
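Frog thyroid receptor alpha was tested as an exogenous NR-Gal4 fusion in transiently transfected HepG2 cells. After 24 h chemical treatment, reporter mRNA induction was quantified by RT-PCR and capillary electrophoresis, with gain-of-signal analysed relative to DMSO.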

For assay [15], the target named is human Thyroid hormone Receptor beta (TRb), THRB (gene 7068) (UniProt P10828). The assay can be described thus: ATG_hTRb_XSP2: Attagene TRANS-FACTORIAL Multi-Species (XSP2) HepG2 Assay for human Thyroid hormone Receptor beta (TRb) (AID 2283840).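 Note: actives raise reporter mRNA so potency reflects agonist-like gain of signal.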 Summed up: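 In this cell-based multiplex, HepG2 liver cells carrying transfected GAL4-UAS reporter constructs are exposed to chemical for 24 hours, then reporter transcripts are measured by RT-PCR with capillary electrophoresis, scored as gain of signal against DMSO.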
Sequence of human Thyroid hormone Receptor beta (TRb), THRB (gene 7068) (P10828 whole entry, looked up, the tested form may be a part): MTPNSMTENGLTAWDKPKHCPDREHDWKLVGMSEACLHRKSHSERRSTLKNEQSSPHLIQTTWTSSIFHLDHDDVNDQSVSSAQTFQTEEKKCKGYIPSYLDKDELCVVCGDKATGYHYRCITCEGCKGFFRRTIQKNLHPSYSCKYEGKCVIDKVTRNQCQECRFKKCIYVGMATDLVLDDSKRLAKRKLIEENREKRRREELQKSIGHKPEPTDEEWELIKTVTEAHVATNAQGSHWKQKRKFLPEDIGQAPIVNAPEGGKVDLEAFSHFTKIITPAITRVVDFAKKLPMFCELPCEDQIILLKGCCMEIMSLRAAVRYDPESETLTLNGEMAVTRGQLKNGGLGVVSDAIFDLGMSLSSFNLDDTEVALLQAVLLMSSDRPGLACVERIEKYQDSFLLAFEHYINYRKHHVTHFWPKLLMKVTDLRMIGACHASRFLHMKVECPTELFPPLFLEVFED

Structures are written as SMILES. Results filed as inconclusive are left out. Activity calls are given as the source filed them. Rule for the calls, unless noted: active = hit-call score of the fitted dose curve at least 0.9, where 1 is the maximum; inconclusive = response in the unintended direction; inactive = score below 0.9.

Sequence of frog Thyroid hormone Receptor alpha (TRa), thra-a (gene 397942) (P15204 whole entry, looked up, the tested form may be a part): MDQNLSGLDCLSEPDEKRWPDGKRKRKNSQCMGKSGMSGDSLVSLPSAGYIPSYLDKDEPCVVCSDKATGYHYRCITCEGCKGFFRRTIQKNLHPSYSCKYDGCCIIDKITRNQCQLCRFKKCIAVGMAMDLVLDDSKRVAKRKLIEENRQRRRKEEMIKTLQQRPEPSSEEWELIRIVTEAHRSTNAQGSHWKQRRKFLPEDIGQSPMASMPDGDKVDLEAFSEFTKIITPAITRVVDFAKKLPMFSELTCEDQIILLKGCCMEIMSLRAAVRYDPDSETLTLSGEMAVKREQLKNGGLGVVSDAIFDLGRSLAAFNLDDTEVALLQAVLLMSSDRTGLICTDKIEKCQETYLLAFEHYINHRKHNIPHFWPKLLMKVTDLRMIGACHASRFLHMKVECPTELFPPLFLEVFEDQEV
Sequence of Peroxisome proliferator-activated receptor gamma (Homo sapiens) (P37231 whole entry, looked up, the tested form may be a part): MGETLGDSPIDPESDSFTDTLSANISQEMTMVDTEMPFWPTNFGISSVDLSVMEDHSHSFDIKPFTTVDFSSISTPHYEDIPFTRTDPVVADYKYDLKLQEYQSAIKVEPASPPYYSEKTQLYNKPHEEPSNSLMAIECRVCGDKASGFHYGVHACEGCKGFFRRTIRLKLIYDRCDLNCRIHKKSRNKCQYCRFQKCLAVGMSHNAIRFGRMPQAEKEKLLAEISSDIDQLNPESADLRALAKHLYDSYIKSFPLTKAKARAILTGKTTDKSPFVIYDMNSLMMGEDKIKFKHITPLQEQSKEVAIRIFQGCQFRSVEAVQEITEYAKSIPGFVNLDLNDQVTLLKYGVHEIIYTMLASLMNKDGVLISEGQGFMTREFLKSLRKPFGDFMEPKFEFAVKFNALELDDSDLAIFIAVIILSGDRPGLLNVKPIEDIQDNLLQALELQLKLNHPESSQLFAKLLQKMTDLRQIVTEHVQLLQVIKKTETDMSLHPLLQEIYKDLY
Sequence of zebrafish Thyroid Hormone Receptor beta (TRb), thrb (gene 30607) (Q9PVE4 whole entry, looked up): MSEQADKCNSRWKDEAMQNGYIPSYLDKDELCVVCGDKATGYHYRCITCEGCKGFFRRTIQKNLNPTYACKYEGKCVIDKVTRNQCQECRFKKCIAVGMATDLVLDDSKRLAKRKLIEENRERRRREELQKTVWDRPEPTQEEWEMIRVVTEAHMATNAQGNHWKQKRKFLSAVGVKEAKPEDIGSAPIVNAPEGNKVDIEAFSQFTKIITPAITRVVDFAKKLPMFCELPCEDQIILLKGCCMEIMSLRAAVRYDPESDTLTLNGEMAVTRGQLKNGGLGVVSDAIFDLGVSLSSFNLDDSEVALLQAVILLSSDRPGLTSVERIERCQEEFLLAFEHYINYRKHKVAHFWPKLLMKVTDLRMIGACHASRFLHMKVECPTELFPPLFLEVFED

On to `CC(C)(O)c1coc(S(=O)(=O)NC(=O)Nc2c3c(cc4c2CCC4)CCC3)c1`, for which the outcome in assay [1] was inactive. For the compound `O=C(O)c1cc(N=Nc2ccc(S(=O)(=O)Nc3ccccn3)cc2)ccc1O`, the result in assay [1] was inactive. On to `CCCCC(CC)COC(=O)c1ccc(C(=O)OCC(CC)CCCC)cc1` (stereo unspecified), for which the result in assay [2], in [3] and in [4] was inactive. Take `CN(C)c1ccc(Cc2ccc(N(C)C)cc2)cc1`: the outcome in assay [1] was inactive. The same measure, in the same setting: with `COc1cccc(-c2ccc(/C=C\CN3CCCCCC3)cc2Cl)c1` the entry was “inactive”; with `O=C(CCCCCCCCc1cccnc1)N1CCC(C=C(c2ccccc2)c2ccccc2)CC1`, “inactive”.

As to `CCOC(=O)COc1ccc2c(c1)CC(NCC(O)c1cccc(Cl)c1)CC2` (stereo unspecified), the outcome in assay [1] was inactive. As for `COc1ccc(/C=C/S(=O)(=O)NC(=O)c2ccc(C)cc2Cl)cc1`, the outcome in assay [1] was inactive.

Consider `O=C(NS(=O)(=O)/C=C/c1ccccc1)c1ccc(F)cc1Cl`, for which the values for the AC50 in assay [2] and in [3] were 7.49 µM (active) and 5.24 µM (active), respectively.

On to `COCCOc1cc2cc(C(=O)NC3CCN(C(C)C)CC3)n(CC(=O)Nc3ccc(Cl)cn3)c2cn1`, for which the outcome in assay [1] was inactive. As to `O=P(OC(CCl)CCl)(OC(CCl)CCl)OC(CCl)CCl`, the compound was called inactive in [5], in [9], in assay [10], in assay [11], in [12] and in [13]. The result in [14], in assay [15] and in assay [1] was inactive. Moreover, the AC50 in [6] is 50.5 µM (active); in [7], 26.2 µM (active); in [8], 0.703 µM (active). For `Fc1ccccc1[C@@H](F)COC1CCC(Nc2ncnc3[nH]ncc23)CC1` (stereo partly specified), the AC50 in assay [1] was 9.92 µM (active). Turning to `Cc1[nH]cnc1C[C@H]1CCc2c(C)c3ccccc3n2C1=O`, in [1], the result was inactive. For the compound `CC(C)c1cccc(C(C)C)c1N1C(=O)c2ccc(O)cc2C1=O`, the outcome in [1] was inactive. On the same count and under the same terms, then `CCCCCCc1ccc(O)cc1O`, with “inactive”. Same read-out and setting: with `O=C(O)c1cccc(N(Cc2cccnc2)c2ccc(OC(F)F)c(OC(F)F)c2)c1` the entry was “inactive”; with `CCOC(=O)c1ccc(C2CCC(NC[C@H](O)COc3ccc(O)c(NS(C)(=O)=O)c3)CC2)cc1` (stereo partly specified), “inactive”.

For orientation: AC50 means the concentration at which the activity in the assay is half-maximal.
